Screens as filed in PubChem BioAssay.
This is a sample that favours compounds with a hit; in the whole collection about 9.3% have one here.
A340 absorber: compound light absorbance at 340 nm, profiling panel, artefact control, biochemical, MLSMR library, data from PS, PMK, MK assays | compound absorbance at 340 nm, fold over control | fold change at 10 µM | 65,000 tested, under 10 active | AID 708, 2007;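 active = at 10 µM dose, initial 340 nm absorbance at least 2 fold that of control wells; inactive = change under 2 fold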;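 also: initial absorbance extrapolated from kinetic A340 decline of NADH oxidation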
mHtt clearance: clearance of mutant huntingtin inclusions, primary screen, imaging, HeLa Exon1htt(103Q)mCFP, confocal imaging. actives 0.42% (n = 47,000). inhibition, % at 1.5 µM. AID 853, 2007. aggregate imaging; zero = plate's median compound well;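 active = inhibition of aggregate fluorescence above about 70%, also judged a hit by eye on the cell image, limit read from the data, passing the limit was not always enough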;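 also: cells exposed to compound for three days before fixation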
Fluor 339 460: intrinsic fluorescence of library compounds, ex339/em460 – biochemical, MLSMR library, data from DPM-DC assay, artefact control, profiling panel | fluorescence fold increase at 10 µM | compound autofluorescence, ex339/em460 nm, NADH buffer; stronger effect = higher value; 1 = no-compound wells, NADH background | AID 709, 2007 | actives 5.5% (n = 65,000);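 active = at 10 µM, mean starting fluorescence two-fold or more over control wells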;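 also: signal is the first read of a kinetic run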
M1 agonist: M1 muscarinic receptor agonists, primary screen, CHO-M1 cells, Fluo-4 calcium, agonist mode; actives 3% (n = 64,000); B-score at 10 µM; Muscarinic acetylcholine receptor M1; AID 626, 2007; Fluo-4 calcium fluorescence; stronger effect = higher value;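 active = fluorescence rise, raw or as B-score row- and column-corrected plate score, outside the 99.7% band of its plate's samples, either direction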
NADH enzymes: inhibitors of PK/LDH coupling enzymes, profiling panel, artefact control, biochemical, MLSMR library; coupled PK/LDH NADH assays, four targets; IC50, µM (series often up to 10 µM), inactives show at the top dose inhibition; actives 0.02% (n = 65,000);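 active = single-dose screening hits from any of four coupled enzyme assays that gave an IC50 when retested across doses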;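 also: the DPM-DC format reads NADH fluorescence rather than 340 nm absorbance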
M1 antag: antagonists of rat M1 muscarinic receptor; CHO-M1 cells, Fluo-4 calcium, ACh EC80 antagonist mode; stronger effect = lower value; B-score at 10 µM; actives 3.4% (n = 64,000); AID 628, 2007;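 active = calcium fluorescence response, raw or row-and-column corrected B-score, differing from the plate sample mean either way at a set confidence level, mostly lower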
Target sequence (P08482 whole entry, looked up): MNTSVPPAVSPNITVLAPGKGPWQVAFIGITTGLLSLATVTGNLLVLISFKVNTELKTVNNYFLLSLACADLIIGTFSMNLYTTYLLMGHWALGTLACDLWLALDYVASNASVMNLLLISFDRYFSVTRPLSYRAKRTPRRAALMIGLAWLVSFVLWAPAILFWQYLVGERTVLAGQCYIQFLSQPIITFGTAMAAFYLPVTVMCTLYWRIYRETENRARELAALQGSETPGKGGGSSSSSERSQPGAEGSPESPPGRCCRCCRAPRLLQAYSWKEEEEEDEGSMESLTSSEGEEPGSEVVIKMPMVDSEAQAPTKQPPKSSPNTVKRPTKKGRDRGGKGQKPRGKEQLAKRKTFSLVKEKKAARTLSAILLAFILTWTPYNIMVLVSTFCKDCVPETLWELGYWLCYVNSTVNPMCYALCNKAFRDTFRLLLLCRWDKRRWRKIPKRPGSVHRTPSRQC
* hit, by the source's call; nt = not tested or not shown.

SMILES	A340 absorber	mHtt clearance	Fluor 339 460	M1 agonist	NADH enzymes	M1 antag
CCCn1c(=O)c2ccccc2n2c(SCC(=O)c3ccc(F)cc3)nnc12	0.98	nt	1.1	-0.32	7%	-0.48
O=C(O)CNS(=O)(=O)c1ccc(Br)s1	0.99	nt	1.1	-0.087	5%	0.82
NC(=O)c1ccccc1NS(=O)(=O)Cc1ccc(Cl)cc1	1.1	nt	3.9*	-0.76	3%	0.5
CCOC(=O)c1[nH]c2ccc(OCC)cc2c1NC(=O)CN1CCC2(CC1)OCCO2	1.1	nt	3.9*	0.038	7%	-0.51
CCOC(=O)CCc1c(C)c2ccc(OCC(=O)N(CC)CC)c(C)c2oc1=O	1.1	nt	3.8*	-0.21	5%	-0.087
O=C(CCCCCN1C(=O)CCC1=O)NCc1ccccc1	1	17	1.1	-1.3	4%	2.1*
Cc1nc2sc(C(c3ccccc3)N3CCN(c4ccccc4F)CC3)c(O)n2n1 (configuration not stated)	0.98	nt	1	0.58	4%	-2
Cc1cc2cc3c(cc2nc1SCC(=O)Nc1ccccc1)CCC3	nt	36	nt	nt	nt	nt
O=C(CSc1nnc(-c2ccccc2O)o1)Oc1ccc(OCc2ccccc2)cc1	1.1	40	4*	0.35	2%	0.11
CNS(=O)(=O)c1cccc(C(=O)OCc2cc(Cl)cc3c2OCOC3)c1	1	52	1.1	-0.22	5%	0.0089
O=C(COc1nnnc2ccccc12)N1CCCc2ccccc21	0.97	nt	1	-0.072	2%	-0.27
NC(=O)c1nsc(C(=O)N(CC(=O)NCc2ccc3c(c2)OCO3)C2CCCC2)c1N	1	4	2.1*	1.4	9%	-1
CCc1ccccc1NC(=O)CSC1=C(C#N)C(c2ccc3c(c2)OCO3)C2=C(CCCC2=O)N1 (configuration not stated)	1.1	73*	1.2	-0.11	4%	0.023
CCOc1ccc(-c2cn(CCC#N)cn2)cc1	0.97	nt	1.1	1.1	6%	2.1*
O=C1NC(c2ccccn2)Nc2sc3c(c21)CCC3 (configuration not stated)	1.1	-15	1.4	-1.4	5%	-0.35
CC1=C2C(CCS2(=O)=O)CC2(C1)C(=O)OC(C)(C)OC2=O (configuration not stated)	0.98	6	1.1	0.17	4%	0.51
CC(C(=O)NCC1CCCO1)N(C(=O)c1snc(C(N)=O)c1N)c1cccc(F)c1 (configuration not stated)	1.1	-17	3.9*	-0.98	20%	-0.45
CCCc1cc(NCCCCO)n2c(nc3ccccc32)c1C#N	1	24	2.4*	2	8%	-2.1
O=C(NC1CCCC1)c1noc2c1CCCCC2	nt	-8	nt	nt	nt	nt
O=C(c1ccc(-c2ccccc2)cc1)N1CCN(C(=O)c2ccco2)CC1	1	12	1.1	-0.01	1%	-0.22
CCOc1ccc(-c2nc(C#N)c(N3CCOCC3)o2)cc1	1.1	-40	2.2*	1	7%	-0.017
CCOC(=O)Cn1c(CN(Cc2ccccc2)Cc2ccccc2)nc2c1c(=O)n(C)c(=O)n2C	0.97	-22	1.1	1.6	5%	-0.2
O=C(CSc1nnc2n(C3CCCC3)c(=O)c3ccccc3n12)N1CCCCCC1	1	-24	1.1	1.4	4%	-0.5
COc1ccc2c(c1)c(=O)cc(C)n2CC(=O)NCc1ccco1	1	14	1.2	-0.073	5%	-0.53
COc1cc(C(=O)Nc2ccc(-c3nc4cc(C)ccc4o3)c(O)c2)cc(OC)c1OC	1.2	11	4.7*	1	2%	-0.0059
SMILES	A340 absorber	mHtt clearance	Fluor 339 460	M1 agonist	NADH enzymes	M1 antag
CCCCCn1c(C(C)NC(=O)CCC)nc2ccccc21 (configuration not stated)	1	nt	1	0.41	3%	0.2
Cn1c(=O)c2c3c(sc2n2c(SCC(=O)c4ccccc4)nnc12)COC(C)(C)C3	1.1	nt	1	-0.78	6%	-2.9*
NC(=O)CSC1=Nc2ccccc2C2=NC(CC(=O)NCc3cccs3)C(=O)N12 (configuration not stated)	1	23	1.1	-0.92	12%	-0.082
CC(=O)C1=C(C)N=c2s/c(=C/c3ccc4c(c3)OCO4)c(=O)n2C1c1ccc(N(C)C)cc1 (configuration not stated)	1	nt	1.1	-1.9	4%	0.52
CCn1c(SCC(=O)NCc2cccs2)nnc1-c1cccs1	1.1	36	1.1	0.23	4%	0.13
Cc1ccc(N2C(=O)C3ON(c4ccccc4)C(c4ccncc4)C3C2=O)c(C)c1 (configuration not stated)	0.98	-3	1.1	-0.0093	3%	-0.5
CCCCNC(=O)c1cccc(C(=O)NCCCC)c1	1	26	1.1	0.58	5%	0.0012
CC1=C(C(=O)Nc2ccccc2)C(c2ccc3c(c2)OCO3)C2=C(CCCC2=O)N1 (configuration not stated)	1.1	nt	2.2*	-0.81	7%	0.78
COc1cccc(NC(=O)NCCCN2CCN(c3ccc(F)cc3)CC2)c1	1	33	1.1	0.36	0%	-0.15
Cc1ccc(C(C(=O)NC2CCCC2)N(C(=O)CCC(=O)Nc2cc(C)on2)c2ccccc2)cc1 (configuration not stated)	nt	2	nt	nt	nt	nt
Cc1ccc(S(=O)(=O)c2c(N)n(/N=C/c3ccco3)c3nc4ccccc4nc23)cc1C	1.1	-26	3.2*	-0.46	5%	1
Oc1ccc(-c2nc3ncccn3c2Nc2ccc3c(c2)OCCO3)cc1	1.1	-65	1.1	0	9%	0.0093
N#CC1=C(SCc2ccccc2Cl)NC(=O)C(C(N)=O)C1 (configuration not stated)	1	nt	1.1	1	6%	0.45
Cc1csc(NC(=O)c2ccccc2O)n1	1	60	3.9*	-0.035	7%	-1.2
Cn1cnnc1SCc1ccc(C(=O)O)cc1	1	-9	1	1.2	3%	2.1*
Cc1ccc(N2CCN(CCc3nc4cc(NC(=O)c5ccco5)ccc4n3C)CC2)cc1	1.1	-17	1	nt	2%	nt
O=C(NCc1ccccc1)C(c1ccncc1)N(C(=O)c1csnn1)C1CC1 (configuration not stated)	nt	53	nt	nt	nt	nt
Cc1ccccc1Cn1cc(NC(=O)c2cc3nc(-c4ccco4)cc(C(F)(F)F)n3n2)cn1	1.1	22	3*	1.5	23%	-0.68
COc1cc2c(cc1NC(=O)c1ccc3c(c1)OCO3)oc1ccccc12	1.1	-42	3*	0.44	13%	-0.05
COc1ccc(-c2cc(C(N)=O)nc(N3CCCCCC3)n2)cc1	1.1	nt	3.5*	0.19	9%	-0.44
Cc1cccc(S(=O)(=O)c2c(N)n(/N=C/c3ccco3)c3nc4ccccc4nc23)c1	1.1	8	3.1*	-0.049	10%	0.23
Nc1ncnc2oc(-c3ccco3)c(-c3ccco3)c12	1	33	2.4*	-0.88	6%	0.067
Cc1nn(Cc2ccc(Cl)cc2Cl)c(C)c1NC(=O)c1nc2n(n1)C(C(F)F)CC(C)N2 (configuration not stated)	0.99	10	1.2	0.55	4%	-0.3
